Measurements as given in PubChem BioAssay AID1159580 (chemical genetic matrix, 2015).
The whole screen tested about 5,500 compounds, of which about 2,000 (36%) were called active. Roughly 18% stayed inconclusive and do not appear here. The list shows a part of the results. Values without a mark were called inactive. Cut-off read from the data, not from the text of the source: active = normalized growth mostly below about 0.91 (no sharp cut-off); inconclusive = no clear call, values can overlap the other calls; inactive = mostly above about 0.92.

Assay: chemical genetic growth profiling, strain panel (AID 1159580);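 note: tested at 20 µM; growth read once vehicle control cultures reached saturation at 30 °C; 1 = growth at the plate median or of vehicle wells; lower values mean less growth of the strain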
Conditions: S. cerevisiae deletion strains, growth OD

## CC(C)=CCc1c2c(c3occ(-c4ccc(O)cc4)c(=O)c3c1O)C=CC(C)(C)O2
Locus YJR043C, strain POL32, stronger effect = lower value
  normalized growth: 0.717 (active)
Locus YJR066W, strain TOR1, stronger effect = lower value
  normalized growth: 0.906
Locus YJR075W, strain HOC1, stronger effect = lower value
  normalized growth: 0.852 (active)
Locus YKL009W, strain mrt4, stronger effect = lower value
  normalized growth: 0.961
Locus YKL068W, stronger effect = lower value
  normalized growth: 1.01
Locus YKL085W, strain MDH1 (second series), stronger effect = lower value
  normalized growth: 1.02
Locus YKL085W, strain MDH1, stronger effect = lower value
  normalized growth: 1.02
Locus YKL160W, strain elf1, stronger effect = lower value
  normalized growth: 0.868 (active)
Locus YKL190W, strain CNB1, stronger effect = lower value
  normalized growth: 0.772 (active)
Locus YKR001C, strain vps1, stronger effect = lower value
  normalized growth: 0.927
Locus YKR026C, strain gcn3, stronger effect = lower value
  normalized growth: 1
Locus YKR091W, strain srl3, stronger effect = lower value
  normalized growth: 0.98
Locus YLL001W, strain dnm1, stronger effect = lower value
  normalized growth: 0.937
Locus YLL026W, stronger effect = lower value
  normalized growth: 0.915 (active)
Locus YLL041C, strain sdh2, stronger effect = lower value
  normalized growth: 0.982
Locus YLR027C, strain aat2, stronger effect = lower value
  normalized growth: 0.907 (active)
Locus YLR039C, strain RIC1, stronger effect = lower value
  normalized growth: 0.863
Locus YLR058C, strain SHM2, stronger effect = lower value
  normalized growth: 0.802 (active)
Locus YLR102C, strain apc9, stronger effect = lower value
  normalized growth: 1.05
Locus YLR113W, strain HOG1, stronger effect = lower value
  normalized growth: 0.965
Locus YLR221C, strain rsa3, stronger effect = lower value
  normalized growth: 0.858 (active)
Locus YLR258W, strain gsy2, stronger effect = lower value
  normalized growth: 0.926
Locus YLR262C, strain YPT6 (second series), stronger effect = lower value
  normalized growth: 0.881
Locus YLR268W, strain sec22, stronger effect = lower value
  normalized growth: 0.841 (active)
Locus YLR320W, strain mms22, stronger effect = lower value
  normalized growth: 0.863 (active)
Locus YLR342W, strain FKS1, stronger effect = lower value
  normalized growth: 0.775 (active)
Locus YLR357W, strain rsc2, stronger effect = lower value
  normalized growth: 0.814 (active)
Locus YLR370C, strain arc18, stronger effect = lower value
  normalized growth: 0.978
Locus YLR371W, strain rom2, stronger effect = lower value
  normalized growth: 0.806 (active)
Locus YLR384C, strain iki3, stronger effect = lower value
  normalized growth: 1
Locus YLR418C, strain cdc73, stronger effect = lower value
  normalized growth: 0.827 (active)
Locus YML016C, strain PPZ1, stronger effect = lower value
  normalized growth: 0.677 (active)
Locus YML032C, strain rad52, stronger effect = lower value
  normalized growth: 0.987
Locus YML120C, strain ndi1, stronger effect = lower value
  normalized growth: 0.99
Locus YML124C, strain tub3, stronger effect = lower value
  normalized growth: 0.994
Locus YMR058W, strain fet3, stronger effect = lower value
  normalized growth: 0.429 (active)
Locus YMR078C, strain ctf18, stronger effect = lower value
  normalized growth: 1.03
Locus YMR125W, strain sto1, stronger effect = lower value
  normalized growth: 1.07
Locus YMR129W, stronger effect = lower value
  normalized growth: 0.968
Locus YMR205C, strain PFK2, stronger effect = lower value
  normalized growth: 0.902
Locus YMR223W, strain ubp8, stronger effect = lower value
  normalized growth: 0.936
Locus YMR231W, strain pep5, stronger effect = lower value
  normalized growth: 0.948
Locus YMR307W, strain GAS1, stronger effect = lower value
  normalized growth: 0.724
Locus YNL067W, strain RPL9B, stronger effect = lower value
  normalized growth: 0.93
Locus YNL071W, strain lat1, stronger effect = lower value
  normalized growth: 0.943
Locus YNL128W, strain TEP1, stronger effect = lower value
  normalized growth: 0.643 (active)
Locus YNL153C, strain GIM3, stronger effect = lower value
  normalized growth: 0.835 (active)
Locus YNL183C, strain NPR1, stronger effect = lower value
  normalized growth: 0.908
Locus YNL209W, strain ssb2, stronger effect = lower value
  normalized growth: 0.51 (active)
Locus YNL233W, strain BNI4, stronger effect = lower value
  normalized growth: 0.787 (active)
Locus YNL248C, strain rpa49, stronger effect = lower value
  normalized growth: 0.951
Locus YNL250W, strain rad50, stronger effect = lower value
  normalized growth: 0.999
Locus YNL271C, strain bni1, stronger effect = lower value
  normalized growth: 1.01
Locus YNL298W, strain CLA4, stronger effect = lower value
  normalized growth: 0.991
Locus YNL307C, strain MCK1, stronger effect = lower value
  normalized growth: 0.957
Locus YNL322C, strain KRE1 (second series), stronger effect = lower value
  normalized growth: 1.05
Locus YNR049C, strain mso1, stronger effect = lower value
  normalized growth: 0.999
Locus YNR052C, strain pop2, stronger effect = lower value
  normalized growth: 1
Locus YOL006C, strain TOP1, stronger effect = lower value
  normalized growth: 0.389 (active)
Locus YOL012C, strain htz1
  normalized growth: 0.443
Locus YOL147C, strain pex11, stronger effect = lower value
  normalized growth: 1
Locus YOR001W, strain rrp6, stronger effect = lower value
  normalized growth: 0.988
Locus YOR061W, strain CKA2, stronger effect = lower value
  normalized growth: 0.733 (active)
Locus YOR069W, strain VPS5, stronger effect = lower value
  normalized growth: 0.87 (active)
Locus YOR070C, strain gyp1, stronger effect = lower value
  normalized growth: 0.812 (active)
Locus YOR080W, strain dia2, stronger effect = lower value
  normalized growth: 0.934
Locus YOR083W, strain WHI5, stronger effect = lower value
  normalized growth: 0.866 (active)
Locus YOR106W, strain vam3, stronger effect = lower value
  normalized growth: 0.634 (active)
Locus YOR136W, strain idh2, stronger effect = lower value
  normalized growth: 0.996
Locus YOR144C, strain elg1, stronger effect = lower value
  normalized growth: 1
Locus YOR184W, strain ser1, stronger effect = lower value
  normalized growth: 0.869 (active)
Locus YOR231W, strain MKK1, stronger effect = lower value
  normalized growth: 0.991
Locus YOR265W, strain rbl2, stronger effect = lower value
  normalized growth: 0.888 (active)
Locus YOR270C, strain vph1, stronger effect = lower value
  normalized growth: 0.849
Locus YOR290C, strain snf2, stronger effect = lower value
  normalized growth: 1
Locus YOR316C, strain cot1, stronger effect = lower value
  normalized growth: 0.988
Locus YPL051W, strain arl3, stronger effect = lower value
  normalized growth: 0.658 (active)
Locus YPL078C, strain atp4, stronger effect = lower value
  normalized growth: 0.985
Locus YPL106C, strain sse1, stronger effect = lower value
  normalized growth: 0.793 (active)
Locus YPL240C, strain hsp82, stronger effect = lower value
  normalized growth: 0.957
Locus YPL241C, strain CIN2, stronger effect = lower value
  normalized growth: 0.936
Locus YPL256C, strain CLN2, stronger effect = lower value
  normalized growth: 1
Locus YPR119W, strain clb2, stronger effect = lower value
  normalized growth: 1.02
Locus YPR141C, strain kar3, stronger effect = lower value
  normalized growth: 1.01
Locus YPR163C, strain tif3, stronger effect = lower value
  normalized growth: 0.979
Locus YPR167C, strain met16, stronger effect = lower value
  normalized growth: 0.913 (active)
Strain wtn01, stronger effect = lower value
  normalized growth: 0.811 (active)
